Experimental findings from ChEMBL document CHEMBL4513216, “Probing the Open Global Health Chemical Diversity Library for Multistage-Active Starting Points for Next-Generation Antimalarials” (ACS Infect Dis, 2020) are described below.

About 8,600 (12%) of roughly 69,000 compounds showed an effect of 50% or more. The list comes from a sample in which strong results are over-represented; it also holds similar structures and randomly drawn compounds.

The subject of the test is Plasmodium berghei. In words: Screen against P. berghei liver stage (PbLuc), transformed with Luciferase, at 10uM. In kind it is functional, HepG2. The note with it: tested at 10 uM.
Consider `CN(Cc1nc(Cc2ccccc2F)no1)CC1Cc2ccccc2O1` (stereo not drawn), for which the INHIBITION came to 52%.
For `Cc1cc2c(=O)n3c(nc2s1)CCN(C(=O)c1cnn(C)c1)CC3` the value was -11.7%; for `N#CCCN(C(=O)CN1CCCC1c1ccsc1)c1ccccc1` (stereo not drawn), -2.95%; for `COc1ccccc1CCNC(=O)N(C)C(C)CS(C)(=O)=O` (stereo not drawn), 38.7%.
Turning to `COc1ncc(C2(O)CCN(Cc3ccc(F)c(F)c3)CC2)c(OC)n1`, the INHIBITION was determined as 57.5%.
For `Cc1ccc(Cl)cc1NCc1nc2n(n1)CCCCC2` the value was 25.1%.
Under `Cc1nc(C2CCCN2CCCS(N)(=O)=O)no1` (stereo not drawn) stands 22.5%; under `CCN(Cc1ccco1)C(=O)c1cc(OC)c2c(c1)OCCO2`, 10.3%.
For `Clc1ccccc1CN1CCc2nc(C3CCCNC3)ncc2C1` (stereo not drawn), the INHIBITION is given as 6.32%.
Under `Cn1ccnc1Sc1ccc(S(N)(=O)=O)cn1` stands 7.92%; under `CN(CC(O)C1CC1)C(=O)Nc1cc(F)cc(Br)c1` (stereo not drawn), -54.5%.
Under `O=C(CCCNC(=O)c1cnccn1)Nc1ncc[nH]1` stands 56.3%; under `CCN1CCN(C(=O)c2cnc(Cc3c(Cl)cccc3Cl)nc2O)CC1`, 8.11%; under `CS(=O)(=O)N[C@H]1CCO[C@]2(CCN(C(=O)c3ccccn3)C2)C1`, 4.27%.
As to `N#Cc1cccnc1N1CCCC(CO)(Cc2cccc(Cl)c2)C1` (stereo not drawn), the INHIBITION came to -84%.
Take `NCC(=O)N1CCCC(O)(CN2CCN(c3ccccc3)CC2)CC1` (stereo not drawn): the INHIBITION turned out to be 2.55%.
For `Cc1ccc(CN2CCC3(CCN(Cc4ccncc4)CC3)CC2)cc1` the value was 33%; for `Cc1cccc(CN2CCC3(CCN(c4cccnc4)C3=O)C2)n1` (stereo not drawn), 58.8%; for `Oc1ccc(C2Nc3ccccc3C3=NCCCN32)cc1` (stereo not drawn), 36.4%.
As for `O=C(NCC1CCOCC1)c1cc(-c2ccncc2)c2cnccc2n1`, the INHIBITION is 17.4%.
Take `Cc1ccsc1CN(C)Cc1nc2c(cnn2C)c(=O)[nH]1`: the INHIBITION amounted to 26.3%.
Under `CCOC(=O)CNC(=O)N1CCC(OC)c2ccccc2N(C)C(=O)C1` (stereo not drawn) stands 29.8%.
In the case of `Cc1nnc(C(C)N2CCc3[nH]c4ccccc4c3C2)o1` (stereo not drawn), the INHIBITION is listed as 32%.
On to `Cc1ccc(NC2CCN(C(=O)c3cncnc3C)CC2)nn1`, for which the INHIBITION came to -17.22%.
Under `O=S1(=O)CCN2C(=N1)Oc1ccc(Cl)cc12` stands 30.5%; under `O=C1[C@H]2CN(Cc3ccncc3)C[C@H]2CN1c1cncnc1`, 32.8%.
Turning to `CNC(=O)[C@H]1C[C@@H]2CN(S(=O)(=O)c3ccc(F)cc3)C[C@@H]2N1C`, the INHIBITION was 35.8%.
`c1cc(CNCc2ccc(Cn3cncn3)cc2)c2c(c1)OCCO2`: the INHIBITION stood at 16%.
Consider `CC(C)CN(CC(O)c1ccccc1)C(=O)NC(C)C` (stereo not drawn), for which the INHIBITION is reported as 40.9%.
For `Cc1cccc(N2CCC(N3CCCC4(CN(C)C(=O)O4)C3)CC2)c1C` (stereo not drawn) the value was 36.7%; for `CCc1ccc(CN2CCCn3c(nc(Cn4ccnc4)cc3=O)C2)o1`, -2.17%.
In the case of `COCCN1C(=O)C[C@H]2[C@H]1CCN2Cc1cccc(C#N)c1`, the INHIBITION is 33.5%.
Under `O=C([C@H]1C[C@H]2OCC[C@H]2N(Cc2ccoc2)C1)N1CCCO1` stands 19.4%; under `c1ccc(C(CC2CN(Cc3ncc[nH]3)CCO2)c2ccccc2)cc1` (stereo not drawn), 43.9%; under `Cc1cc(-c2nn3c(C4CCC4)nnc3s2)on1`, 34.6%.
As for `O=C(CN1CCCC1c1cccs1)N1CCc2sccc2C1` (stereo not drawn), the INHIBITION is on record as 19.2%.
On to `Cc1noc(C)c1-c1ccc(C2CCCN2C(=O)Cn2ccnc2)nc1` (stereo not drawn), for which the INHIBITION is given as 53.2%.
Under `CN1CCN(C(=O)c2cc3c(s2)CCN3C(=O)C2CC2)CC1` stands -29.8%; under `Cc1noc(C)c1CN(C)C(=O)c1ccc(O)nc1`, 25.1%; under `CSc1cccc(CN2CCC(CCC(=O)Nc3ccccc3)CC2)c1`, 47.7%.
For the compound `OCC1(CCOc2ccccc2)CCCN(c2ccc(Cl)cn2)C1` (stereo not drawn), the INHIBITION was found to be 83.3%.
Under `Cc1nn(C)c(C)c1C(=O)NCc1cccnc1OC1CCCC1` stands 37.6%; under `Cc1c(C)n(Cc2ccccn2)c2nc3c(c(N)c12)CCCCCC3`, 49.7%; under `COc1ccccc1OC1CN(C(=O)c2ccc(C(C)=O)s2)C1`, 7.3%.
Under `Cc1nn(C)c(C)c1C1CCCN1C(=O)c1cnccn1` (stereo not drawn) stands 2.97%; under `Cc1cc(C(=O)N2CCC3(C2)CN(c2ccsc2)C(=O)CN3C)[nH]n1` (stereo not drawn), 46.2%.
For `O=C(c1ccc(Cl)s1)N1CCC2(COc3ncccc3S(=O)(=O)N2)C1` (stereo not drawn) the value was 2.69%; for `CC(=O)N1CCCC(C(=O)NCCc2ccc(F)c(Br)c2)C1` (stereo not drawn), 9.72%; for `Fc1ccc(OCCNC2CCN(Cc3ccncc3)CC2)c(F)c1`, 61.3%.
Turning to `Fc1cnc(N2CCn3c(CN4CCCC4)nnc3C2)nc1`, the INHIBITION stood at 57.9%.
For `Cc1cc(S(=O)(=O)N2CCCc3ccc(F)cc32)sc1C(=O)O` the value was 26.8%; for `c1cncc(N2CCOCC3(CCCN(c4nncs4)C3)C2)c1` (stereo not drawn), 43.2%; for `Cc1ccc(S(C)(=O)=O)cc1NCC(=O)NCCC1=CCCCC1`, -50.7%.
Turning to `CC(=O)N1CCO[C@@H]2CN(S(=O)(=O)C3CC3)C[C@@H]2C1`, the INHIBITION amounted to 50.3%.
For `CCN1CC2(CC1=O)CN(C(=O)NC(C)C)CCN(C(=O)C(C)C)C2` (stereo not drawn) the value was 30.5%; for `c1cc2nccc(CC3CCCN(C4CCOCC4)CC3)c2cn1` (stereo not drawn), 15.9%; for `Cc1c(C)n(Cc2ccccn2)c2nc3c(c(N)c12)CCCCC3`, 55.3%.
For `CCn1cc2c(n1)CN(Cc1ccc(C)o1)CC2COCC1CC1` (stereo not drawn) the value was 63.7%.
On to `Cc1nn(C)c(C)c1C1CCCN1C(=O)c1cc(C(N)=O)cs1` (stereo not drawn), for which the INHIBITION worked out at -11.2%.
With `COCCC(=O)N1CC2(CCN(Cc3ccccc3Cl)CC2)C1`, the INHIBITION is 69.5%.
`Cc1ncc(-c2ccnc(NCCO)n2)c(C2CCCCC2)n1`: the INHIBITION was determined as 79.7%.
For the compound `COc1ccc(-n2cccn2)cc1S(=O)(=O)N1C[C@H](C2CC2)[C@@H](N)C1`, the INHIBITION was 12.8%.
As to `O=c1[nH]c2cn(-c3cccc(F)c3)c(=O)n2[nH]1`, the INHIBITION turned out to be 48%.
Turning to `CCc1ccccc1C(=O)N1CCCC1CC(=O)c1cnn(C)c1` (stereo not drawn), the INHIBITION is listed as 30.6%.
For `O=C(NCCN1CCOCC1)c1ccc(-n2ccc3ccccc32)s1` the value was 63.2%; for `CCc1ccc(CN2CCN(c3cccc(OC)c3)C(=O)C2)nc1`, -8.99%.
As for `CCOC(C)c1noc(CN2CCN(c3nnc(C)s3)CC2)n1` (stereo not drawn), the INHIBITION is 65.8%.
`Cc1nc(N)cc(C2CCN2CCOc2ccccc2)n1` (stereo not drawn): the INHIBITION is given as -0.232%.
As to `Cc1nc(CN2CCN(CC3CCOC3)Cc3cccnc32)cs1` (stereo not drawn), the INHIBITION amounted to 41%.
Consider `Cc1cc(NCc2ccc(S(N)(=O)=O)cc2)nc(C)n1`, for which the INHIBITION is given as 41.5%.
In the case of `CN(CCC(=O)N1CCc2sccc2C1)Cc1cnn(C)c1`, the INHIBITION is listed as 19.2%.
For `Cn1cc(C(O)CNC(=O)c2cc(Br)ccc2Cl)cn1` (stereo not drawn) the value was 19.8%; for `c1cc(C2CN(C3CCCCC3)C2)n[nH]1`, 15.92%.
Take `CN1C[C@@H]2COC[C@]2(C(=O)NCc2cccs2)C1`: the INHIBITION is 4.02%.
Under `Cc1nnc2n1CC(CNc1cnc3ccccc3n1)CC2` (stereo not drawn) stands 60.1%; under `COc1ccc2c(c1)Cc1c-2nc(N)c(C#N)c1C1CCOC1` (stereo not drawn), 73.9%.
For the compound `O=C(CCn1ccc2ccc(Br)cc21)NCc1ccc(C(=O)O)cc1`, the INHIBITION came out at 15.1%.
As for `Cc1cc(CN(C)C(=O)c2cccc(N3CCCS3(=O)=O)c2)no1`, the INHIBITION is 42%.
As for `Cc1cc(NC(=O)C(C)Oc2ccc3c(c2)OCO3)no1` (stereo not drawn), the INHIBITION is 14.6%.
For `CCN(Cc1noc(C)n1)C(=O)CCn1c(C)cc2ccccc21`, the INHIBITION is given as 58.5%.
Regarding `CCNc1ncc(-c2cc(-c3ccn(C)c3)nc(N)c2C#N)cn1`, the INHIBITION was determined as 36%.
For `CN(C)[C@@H]1CN(C(=O)c2ccc(C#N)cc2)[C@@H]2CCCO[C@H]12` the value was -73.3%.
For `CN(C)C(=O)N1CCN(C(=O)c2cccc(Cl)c2)CC2(CNC(=O)C2)C1` (stereo not drawn) the value was 79.6%; for `Cc1ccc(C(=O)N(C)Cc2ccc(Br)s2)c(=O)[nH]1`, 37.4%; for `OCc1cc(C2CCCN2c2ncccn2)n[nH]1` (stereo not drawn), 12.27%.
Under `CN(Cc1cn(CC2CCNCC2)nn1)CC1CCCCO1` (stereo not drawn) stands -1.04%; under `Cc1occc1C(=O)N1CCCC2(CCN(c3ccsc3)C2=O)C1` (stereo not drawn), 56.7%.
With `CCC[C@@H]1CN(Cc2ccccc2OC(F)(F)F)C[C@H]1NC(C)=O`, the INHIBITION is given as 19.7%.
For `Cc1ncnc2c1CCN(Cc1cccs1)CC2` the value was -33%.
Turning to `c1ccc(-c2nnc(CN3CCOC(Cn4cccn4)C3)o2)cc1` (stereo not drawn), the INHIBITION is 0.914%.
For `CN(C)C(=O)[C@@H]1CCO[C@@H]2CCN(CCOCc3ccccc3)C[C@H]21` the value was 43.1%; for `Cc1cc(C(=O)N2CCC(n3nc(C)cc3C)C2)c2ccc(F)cc2n1` (stereo not drawn), 37.3%.
`CC(=O)c1c(C)nn(S(=O)(=O)c2ccc(Cl)cc2)c1C`: the INHIBITION is -16.6%.
Consider `Nc1cc(-c2c[nH]nc2C2CCCN2S(=O)(=O)c2ccccc2)ccn1` (stereo not drawn), for which the INHIBITION turned out to be 39.1%.
Under `Cc1cnn(CC(=O)N2CCCN(c3ncccc3C#N)CC2)c1` stands -14.7%; under `COc1ccc(NC(=O)NCc2ccnc(N(C)C)c2)cn1`, -15.1%; under `C/N=C1/c2cc3cc(OC)ccc3n2CCN1C`, 15.06%.
Under `C[C@@H]1CN(C(=O)C2CCOCC2)C[C@]12CCN(c1cccnc1)C2=O` stands 18.5%; under `CC(=O)N1Cc2ccnn2CC(C(=O)NCc2cccnc2)C1` (stereo not drawn), 46.6%; under `O=C1NCC2(CCCN(C(=O)CCn3cnc4ccccc43)CC2)O1` (stereo not drawn), 35.8%.
For `Cc1n[nH]c(C)c1CCNC(=O)C1CCCN(CC(N)=O)C1` (stereo not drawn) the value was 74.4%; for `CC(OCC1CC1)C(=O)Nc1nccn1Cc1ccccc1` (stereo not drawn), 44.7%; for `O=C([C@H]1C[C@H]2OCC[C@H]2N(CCc2ccccc2)C1)N1CCCCO1`, -0.569%.
For the compound `Cc1nn(CCC(=O)N2CCCC(OCc3cccnc3)C2)c(C)c1C` (stereo not drawn), the INHIBITION is given as 41.2%.
For `CCc1ccc(CCC(=O)NCc2nnc[nH]2)cc1` the value was 24.5%; for `Cc1ccc(CS(=O)(=O)CC(=O)NCCCOC(C)C)cc1`, 15.6%.
`CCCOCCNc1nc2c(s1)c(C)nn2C`: the INHIBITION is -18.6%.
Under `CC(C)(C)c1cc(C(=O)N2CCOC(c3cnccn3)C2)[nH]n1` (stereo not drawn) stands 12.15%.
